Only a selection was taken, and hits are over-represented in it overall.
GBA mod: alters purified human glucocerebrosidase activity. P04062. purified enzyme, resorufin glucoside fluorescence (screen aimed at inhibitors), 20 min. Potency, µM. 48,000 compounds, 1.1% hits; in the data active = potency below about 15 µM;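 also: the screen sought inhibitors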
Target sequence (P04062 whole entry, looked up): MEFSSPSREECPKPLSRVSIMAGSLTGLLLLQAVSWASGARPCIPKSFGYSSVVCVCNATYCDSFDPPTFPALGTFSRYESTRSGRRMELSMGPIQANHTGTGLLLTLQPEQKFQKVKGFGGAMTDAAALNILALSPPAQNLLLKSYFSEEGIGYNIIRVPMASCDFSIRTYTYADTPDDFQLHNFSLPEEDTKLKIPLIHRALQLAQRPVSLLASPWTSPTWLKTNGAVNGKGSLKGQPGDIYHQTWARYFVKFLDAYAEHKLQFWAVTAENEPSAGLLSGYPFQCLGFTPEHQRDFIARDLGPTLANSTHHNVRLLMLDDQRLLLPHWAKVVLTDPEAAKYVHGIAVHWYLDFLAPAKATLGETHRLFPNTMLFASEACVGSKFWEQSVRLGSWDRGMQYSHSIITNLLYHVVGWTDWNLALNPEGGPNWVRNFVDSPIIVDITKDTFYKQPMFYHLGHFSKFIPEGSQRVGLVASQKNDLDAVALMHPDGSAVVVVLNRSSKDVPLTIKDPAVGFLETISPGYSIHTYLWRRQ
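Compounds titrated against 0.2 nM normal enzyme, 30 uM resorufin beta-D-glucopyranoside substrate, citrate/phosphate buffer with taurocholate and tween-20, pH 5.9. Reaction ran 20 min at room temperature; fluorescence (Ex 548/Em 600) gave AC50.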
* hit, by the source's call; i = inactive. Potency is read from the fitted curve at half-maximal effect.

SMILES	GBA mod
COc1ccccc1-c1nc(C#N)c(N2CCc3ccccc3C2)o1	>76.9
COc1cc(OC)cc(C(=O)N2CCC(n3c(C)nc4cc(F)ccc43)CC2)c1	>76.9
O=C(NCc1ccccn1)C(F)(F)C(F)(F)C(=O)NCc1ccccn1	>76.9
O=C(Nc1cccc(OC(=O)c2ccco2)c1)c1ccco1	>76.9
Cc1ccc(NC(=O)C2CC=CCC2C(=O)N2CCCCC2)cc1 (centres undefined)	>76.9
CC(=O)c1cccc(NC(=O)c2ccco2)c1	>76.9
O=C(Nc1ccn(-c2ccccc2)n1)c1ccc(S(=O)(=O)N2CCCCCC2)cc1	>76.9
CCN(CCCCN1C(=O)c2ccccc2C1=O)c1ccc2c(c1)C(=O)N(C)C2=O	>76.9
COC(=O)c1ccc2c(=O)n(CCC3=CCCCC3)c(SCC(=O)N3CCCC3)nc2c1	>76.9
COc1cccc(OCC(O)CN(CCO)Cc2ccccc2)c1 (centres undefined)	13.2*
CCCn1cnc2cc(NCc3cccc(OC)c3)ccc21	i
COc1ccc(-c2nc(C#N)c(NCC3CCCO3)o2)cc1 (centres undefined)	>76.9
Cc1ccc(C2c3sc(=O)[nH]c3SC3C(=O)NC(=O)C32)cc1 (centres undefined)	>76.9
O=C(O)COc1ccccc1C1C2C(=O)N(c3ccc(F)cc3)C(=O)C2ON1c1ccccc1 (centres undefined)	>76.9
O=C(CSc1nnc(Cc2ccccc2)o1)N1CCCc2ccccc21	>76.9
CCOC(=O)C1[C@H]2C(=O)N(C(C)c3ccc(OC)cc3)C[C@]23C=C[C@H]1O3 (some centres undefined)	>76.9
CC(C)(C)OC(=O)NC(CCCCNC=O)C(=O)O (centres undefined)	>76.9
CCOC(=O)c1cnc(-n2nc(C)cc2C)nc1Nc1ccc(N(C)C)cc1	>76.9
Cc1noc(/C=C/N(C)C)c1S(=O)(=O)N1CCCC(C(=O)NCc2ccc(Cl)cc2)C1 (centres undefined)	14*
Fc1ccccc1N1CCN(c2nc3ccccc3n3nnnc23)CC1	12.9*
NC12CC3CC(C1)CC(CO)(C3)O2	>76.9
COc1ccc(N(CC(=O)NCc2ccccc2)S(=O)(=O)c2c(C)noc2C)cc1	>76.9
COC(=O)c1cc(NC(=O)CSc2nnc(CN3CCOCC3)n2C)ccc1Cl	>76.9
CCCn1c(=N)n(CC(O)c2ccco2)c2ccccc21 (centres undefined)	>76.9
Cc1cc(C(F)(F)F)nc(NCc2ccc(F)cc2)n1	>76.9
SMILES	GBA mod
COc1cc(NC(=O)Nc2cccc(Cl)c2)c(OC)cc1NC(=O)CN1CCCCC1	>76.9
CCN1CCN(c2ccc(NC(=O)Cc3ccccc3)cc2)CC1	i
Cc1ccc(-n2c(SCC(=O)NCC3CCCO3)nc3n[nH]c(C)c3c2=N)cc1Cl (centres undefined)	14.2*
Cc1ccc(CNC(=O)C2CCN(S(=O)(=O)c3c(C)noc3C)CC2)cc1	>76.9
COc1ccccc1Nc1nc(N)nc(CSCCO)n1	>76.9
COCc1nnc(NC(=O)c2ccc(NC(C)=O)cc2)s1	6.81*
Cc1ccc(N(CC(=O)NC2CCCCCC2)S(=O)(=O)c2c(C)nn(C)c2C)cc1	14.6*
CCN1CCN(c2ccc(NC(=O)c3cccnc3)cc2Cl)CC1	6.35*
O=C(CCn1cnc2ccccc2c1=O)Nc1ccc(S(=O)(=O)N2CCCC2)cc1	>76.9
CCOC(=O)c1ccc2c(c1)nc(SCC(=O)N1CCCCC1)n2CC	>76.9
Cc1ccc(S(=O)(=O)NC2CCCC(C(=O)O)C2)cc1 (centres undefined)	>76.9
COc1cccc(NC(=O)CN(c2ccc(C)cc2)S(=O)(=O)c2c(C)nn(C)c2C)c1	>76.9
Cc1nnc(N2CCc3ccccc3C2)[nH]c1=O	>76.9
COCc1nnc(NC(=O)c2ccco2)s1	>76.9
COC(=O)c1ccc(CSc2nnc(-c3ccncc3)n2Cc2ccccc2)o1	>76.9
O=C(COc1ccc2c(c1)CCC2)N1CCc2ccccc21	>76.9
COc1cc2c(cc1OC)C(C(=O)NCCN1CCOCC1)C1c3ccccc3CCN1C2=O (centres undefined)	>76.9
CCOc1ccccc1OCC(=O)Nc1nnc(COC)s1	>76.9
Cc1noc(C)c1S(=O)(=O)N1CCCC(C(=O)NCc2ccccn2)C1 (centres undefined)	>76.9
O=C(c1ccccc1)N1CCN(c2ccccc2F)CC1	>76.9
CCCOC1(NC(=O)c2ccccc2)C(C)=CC(=O)C=C1C	>76.9
CCn1cnc2cc(NCc3cccc(OC)c3O)ccc21	13.9*
CC1CCN(S(=O)(=O)c2ccc3[nH]c(=O)c(=O)[nH]c3c2)CC1	i
O=C(COC(=O)C1=COCCO1)NCCCc1ccccc1	>76.9
COc1ccc(N(CC(=O)Nc2cc(C(=O)O)ccc2C)S(=O)(=O)c2c(C)noc2C)cc1	>76.9
CCN(CC)c1ccc2cc(C(=O)Nc3ccc(-n4cnnn4)c(OC)c3)c(=O)oc2c1	>76.9
COc1ccccc1Nc1nc(N)nc(CN2CCN(c3ccccc3F)CC2)n1	2.37*
O=S(=O)(Nc1ccc(N2CCCCC2)cc1)c1cccs1	>76.9
